About 570 (0.26%) of roughly 220,000 compounds were called active. This is one part of a sample in which actives are shown more often than they occur. A number with no mark means an inactive call. Cut-off read from the data, not from the text of the source: active = inhibition above about 29%; inactive = the rest.

Here are results for 103 molecules from PubChem BioAssay AID1510 (The Scripps Research Institute Molecular Screening Center, 2009).

This experiment deals with Sphingosine 1-phosphate receptor 4 (Homo sapiens) (UniProt O95977). As to the kind of experiment: blockers of human S1P4 receptor – cell-based, primary screen (AID 1510).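 Note: 0% = wells stimulated with agonist and 100% = vehicle wells without agonist.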 Particulars: S1P4-expressing cells, antagonist mode, reporter read-out; at 4.98 µM; active compounds read high.
Sphingosine 1-phosphate receptor 4 (Homo sapiens), sequence (O95977 whole entry, looked up): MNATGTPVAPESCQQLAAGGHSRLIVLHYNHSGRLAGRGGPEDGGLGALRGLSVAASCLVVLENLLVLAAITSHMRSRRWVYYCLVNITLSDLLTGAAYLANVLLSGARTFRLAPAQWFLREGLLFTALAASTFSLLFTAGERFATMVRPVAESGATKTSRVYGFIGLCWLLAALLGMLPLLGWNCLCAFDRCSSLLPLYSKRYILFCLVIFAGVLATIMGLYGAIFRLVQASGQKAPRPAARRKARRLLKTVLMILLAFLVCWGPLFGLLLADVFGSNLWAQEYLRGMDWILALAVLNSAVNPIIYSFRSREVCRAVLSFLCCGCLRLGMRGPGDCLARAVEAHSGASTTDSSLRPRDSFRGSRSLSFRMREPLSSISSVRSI
The inhibition is the relative decrease from the control value, in per cent. In the case of `O=C1N(c2ccccc2)C(=Nc2ccccc2)SC12CC2`, the inhibition was 1.83%.

In the case of `Cc1csc(CN(C)C(=O)CC2C(=O)NCCN2CC(C)(C)C)n1` (stereo not drawn), the inhibition was 2.01%.

Turning to `Cc1ccc(C(=O)Nc2sc(Cc3ccc4c(c3)OCO4)c(C)c2C(N)=O)cc1`, the inhibition was -11.1%.

Take `COc1ccc(Nc2cc(Cl)ccc2C(=O)O)cn1`: the inhibition is 0.55%.

`O=C(CO/N=C/c1ccccc1O)NNC(=O)c1ccccc1Cl`: the inhibition is -12.4%.

For the molecule `Cc1ccc(S(=O)(=O)Nc2nc3ccccc3s2)cc1[N+](=O)[O-]`, the inhibition was -9.6%.

Consider `Cc1nc2ccccc2n1CC(=O)N/N=C/c1cccs1`, for which the inhibition was -34.3%.

As for `CC(C)N(C(=O)c1ccc(-c2ccccc2F)cc1)C(C)C`, the inhibition was 26.9%.

Take `Cc1cc(C)n(-c2nnc(N3CCN(c4ccccc4)CC3)nn2)n1`: the inhibition is 9.76%.

`COc1ccc2ccccc2c1CNc1nnnn1C`: the inhibition is 6.29%.

For `O=C(COC(=O)c1cc([N+](=O)[O-])ccc1NCc1ccccc1)NC1CCCCC1`, the inhibition was -5.39%.

`FC(F)Oc1ccccc1NC(=S)Nc1cccc(Cl)c1Cl`: the inhibition is 5.26%.

For the molecule `CCN(CCNC(=O)C1=C(C)C(=O)OC12CCC(C)CC2)c1ccccc1` (stereo not drawn), the inhibition was 7.01%.

`O=C(NCCOCc1ccc(Cl)cc1)c1ncn[nH]1`: the inhibition is -4.23%.

With `O=C(Nc1ccccc1Cl)/C(Cl)=C(\Cl)S(=O)c1ccccc1` (stereo not drawn), the inhibition is 98.4% (active).

Regarding `CC(=O)Oc1c(C(=O)c2nnc(C)o2)c(=O)n(Cc2ccccc2)c2ccccc12`, the inhibition was -3.21%.

Consider `C/C(=N\NC(=O)c1nc(C)cc(C)n1)c1ccccc1`, for which the inhibition was 4.33%.

Consider `Cc1cc(C(=O)Nc2c(C)n(C)n(-c3ccccc3)c2=O)cs1`, for which the inhibition was -8.59%.

Turning to `O=C(/C=C/c1ccc(Cl)cc1Cl)c1cccnc1`, the inhibition is 47.2% (active).

Regarding `Cc1ccc(C2CCN(C(=S)Nc3cccc(Cl)c3)C2)cc1` (stereo not drawn), the inhibition is 3.99%.

As to `O=C(CCN1C(=O)C2C3C=CC(C3)C2C1=O)Oc1ccc2ccccc2c1` (stereo not drawn), the inhibition was 0.5%.

Regarding `O=C(Nc1nnc(CCN2CCCCC2)s1)c1cccc(Cl)c1`, the inhibition was 6.03%.

On to `Cc1c(NC(=O)c2coc(=O)c(Br)c2)c(=O)n(-c2ccccc2)n1C`, for which the inhibition is -7.02%.

With `C=CS(=O)c1sc(Cl)c(N2CCOCC2)c1[N+](=O)[O-]` (stereo not drawn), the inhibition is 46.3% (active).

Take `Cc1cc(SCC(=O)c2ccccc2)nc(SCC(=O)c2ccccc2)n1`: the inhibition is -17.1%.

`CCCCCC(O)c1cccc(OCc2ccc3ccccc3n2)c1` (stereo not drawn): the inhibition was -14.6%.

As to `COc1ccc(NC(=S)NCCNC(C)=O)cc1`, the inhibition was 4.01%.

With `CNc1ccc(SC#N)cc1`, the inhibition is 30.8% (active).

As for `CC(=O)c1cc(C#N)c(N2CC(C)OC(C)C2)nc1C` (stereo not drawn), the inhibition was -33.6%.

As to `Cc1cc(/C=N/NC(N)=O)c(C)n1C1CCCCC1`, the inhibition is 16.8%.

On to `COc1ccc(CCCc2nnc(SCc3nc4ccccc4c(=O)[nH]3)n2C)cc1`, for which the inhibition is 3.12%.

With `CCOc1ncccc1C(=O)N(CC)CC(=O)Nc1ccc(NC(C)=O)cc1`, the inhibition is -27.8%.

Take `CCOc1ccc(S(=O)(=O)Nc2ccncc2)c(C)c1C`: the inhibition was 8.19%.

As for `Cc1cc(C)nc(S/C=C/C(=O)c2ccccc2)n1`, the inhibition is 54.5% (active).

Consider `Cc1nc2cc3c(cc2s1)OCO3`, for which the inhibition is -20.6%.

`CC(=O)Nc1ccc(S(=O)(=O)N2CCN(c3ccc([N+](=O)[O-])c(NCCN4CCOCC4)c3)CC2)cc1`: the inhibition is -3.22%.

In the case of `Cn1c(CCC(=O)OCC(=O)NCc2ccccc2Cl)nc(=O)c2ccccc21`, the inhibition was -5.53%.

As for `Cc1ccc(SC(CC(=O)c2ccc(C(C)(C)C)cc2)C(=O)O)cc1` (stereo not drawn), the inhibition was 26%.

Regarding `CCCCCC1CCC(c2nnc(SCC(C)=O)o2)CC1` (stereo not drawn), the inhibition is -13.8%.

Regarding `CN(C)c1ccc(/C=C/C(=O)c2ccc(C(C)(C)C)cc2)cc1[N+](=O)[O-]`, the inhibition is -10.1%.

In the case of `C/C(=N\Nc1ccc([N+](=O)[O-])cc1)c1ccc(-n2nncc2C(C)(C)C)cc1`, the inhibition was -11.5%.

Take `CC(C)c1ccc(N2CCN(C(=O)c3ccccc3NC(=O)/C=C(\C(=O)O)c3ccccc3)CC2)cc1`: the inhibition was 96% (active).

Regarding `Nc1nonc1-c1nc2ccccc2n1Cc1ccc(F)cc1`, the inhibition is 38.9% (active).

On to `COC(=O)CC1=NN(c2nc(C)cc(C)n2)C(=O)C1`, for which the inhibition is -14.2%.

`O=C(Nc1ccc(Cl)cc1)Nc1ccc(C(=O)N2CCOCC2)cc1`: the inhibition was 6.4%.

Take `CC(=O)c1cccc(NC(=O)[C@@H](NC(N)=O)C(C)C)c1`: the inhibition is -13.9%.

Take `CCOc1ccc(NS(=O)(=O)c2ccc(C)c(C(N)=O)c2)cc1`: the inhibition is -13.9%.

In the case of `O=C(CC(O)(C(F)(F)F)C(F)(F)F)Nc1ccc(Cl)c(Cl)c1`, the inhibition was 33.2% (active).

Consider `Cc1nn(CC#N)c(=O)n1N(C)c1ncc(C(F)(F)F)cc1Cl`, for which the inhibition was -4.17%.

In the case of `CN(C)c1ccc(/C=C/C(=O)c2ccc(O)cc2)cc1[N+](=O)[O-]`, the inhibition was 6.74%.

As to `C=CCOCCN(C)C1=NS(=O)(=O)c2ccccc21`, the inhibition is -5.99%.

Consider `Cc1cc(C)cc(OCC(=O)O/N=C(\N)Cc2ccc([N+](=O)[O-])cc2)c1`, for which the inhibition is -5.5%.

Take `C[C@H](NC(=O)OC(C)(C)C)c1nnc(SCC(N)=O)o1`: the inhibition was -7.8%.

In the case of `Cc1coc2c(O)cc3c(c12)OC1(N2CCCCC2)C(=O)NCCCC31` (stereo not drawn), the inhibition was 9.33%.

`CCOc1ccc2nc(C(=O)N3CCCC(C)C3)sc2c1` (stereo not drawn): the inhibition is 14.6%.

As to `CC(=O)c1c(-c2ccccc2)c2ccccc2[nH]c1=O`, the inhibition is -27.5%.

For `CC(NCc1ccccc1OC1CCCC1)c1ccccc1` (stereo not drawn), the inhibition was 27.7%.

For the molecule `O=C(Nc1ccc(Cl)cc1)c1ccsn1`, the inhibition is 4.84%.

With `CCOc1ccc(C(=O)Nc2cccc(-c3ccc4nncn4n3)c2)cc1`, the inhibition was 0.94%.

In the case of `Cc1cccc(N2CCN(C(=O)c3ccccc3NC(=O)C3CCCCC3C(=O)O)CC2)c1` (stereo not drawn), the inhibition is -7.71%.

In the case of `O=C(NCc1ccc2c(c1)OCO2)c1ccc2c(c1)C(=O)N(CC1CCCO1)C2=O` (stereo not drawn), the inhibition is 4.48%.

`Cc1cc(NC(=O)CSCc2ccccc2C)no1`: the inhibition is -4.86%.

Regarding `O=C(/C=C/c1ccc(Cl)c([N+](=O)[O-])c1)c1cccnc1`, the inhibition is 2.24%.

As to `CCc1c(C)nc2cc(C)[nH]n2c1=O`, the inhibition was 5.94%.

Take `Cc1nn(-c2ccccc2)c(C)c1NC(=O)CCl`: the inhibition was -19.8%.

With `O=C(Nc1nc2ccc([N+](=O)[O-])cc2s1)c1ccncc1`, the inhibition is -29%.

Take `COc1ccc(NC(=S)Nc2ccccc2Cl)cn1`: the inhibition was -10.6%.

On to `CC(C)c1ccc(NC(=O)CCN2C(=O)c3ccc([N+](=O)[O-])cc3C2=O)cc1`, for which the inhibition was -5.92%.

With `O=C(Nc1ccccc1Cl)c1ccc2nsnc2c1`, the inhibition is -7.15%.

For `Cc1nc2nc(SCC(=O)c3ccccc3)[nH]c2cc1Br`, the inhibition was 6.48%.

Consider `COc1ccc(C[C@H]2CN3C(=NC[C@H]3C)N2CCNC(=O)CCC2CCCCC2)cc1`, for which the inhibition was -5.06%.

With `O=C(Nc1nnc(SCc2ccccc2Cl)s1)c1cccc([N+](=O)[O-])c1`, the inhibition was -13.5%.

Regarding `CCCc1nc2c(C)cc(-c3nc4ccccc4n3C)cc2n1Cc1ccc(-c2ccccc2C(=O)O)cc1`, the inhibition was -1.52%.

As to `FC(F)(F)c1cccc(-c2nc(COc3ccc(Cl)cc3Cl)no2)c1`, the inhibition is -7.31%.

For `CC1CC(C)CN(S(=O)(=O)c2cccc(C(=O)N3C(=O)c4cccc(N)c4C3=O)c2)C1` (stereo not drawn), the inhibition was 37.9% (active).

As for `Cc1[nH]c2ccccc2c1-c1ccc(Cl)nn1`, the inhibition was 2.48%.

As for `O=C(O)/C=C/c1ccc2c(c1)OCCO2`, the inhibition was -7.83%.

As to `O=C(O)c1ccn(COc2ccc(Br)cc2)n1`, the inhibition was 3.75%.

Regarding `COc1ccc(-c2csc(NC3OC(=O)c4ccccc43)n2)cc1` (stereo not drawn), the inhibition was 30.9% (active).

Consider `CC(C)(C)NC(=O)C(=O)NCc1ccncc1`, for which the inhibition was -14.6%.

In the case of `CN(C)CCNC(=O)Cc1ccc([N+](=O)[O-])cc1`, the inhibition was -16%.

In the case of `Nc1nnc(SCC(=O)Nc2ccc3nc(SCC(=O)Nc4ccccc4)sc3c2)s1`, the inhibition was -10.8%.

As for `Cc1ccc(NC(=O)CC2C(=O)N(Cc3ccccc3)C(=S)N2NC(=O)c2cccc(F)c2)c(C)c1` (stereo not drawn), the inhibition was 6.19%.

Consider `CN(C)c1ccc(C(=S)N2CCN(C(=S)Nc3ccc(Cl)cc3)CC2)cc1`, for which the inhibition is -3.9%.

For `O=c1c2cc(-c3ccccc3)sc2nc2n1N=C(c1cccs1)CS2`, the inhibition was -3.31%.

`CNS(=O)(=O)c1ccc(NC(=O)C2CC(=O)N(c3ccc(Cl)cc3)C2)cc1` (stereo not drawn): the inhibition was 12.8%.

Turning to `CC(=O)Nc1ccc(S(=O)(=O)Nc2nccc(/C=C/c3ccccc3F)n2)cc1`, the inhibition was -21.4%.

As to `Cc1cccc(NC(=S)NC(=O)c2ccc(Br)o2)c1`, the inhibition is -1.45%.

Turning to `COc1ccc2c(c1OC)C(=O)OC2Nc1nc(-c2ccccc2)cs1` (stereo not drawn), the inhibition was 22.8%.

Turning to `O=S(=O)(NCCc1ccc(F)cc1)c1cccc2cccnc12`, the inhibition was -18.1%.

Regarding `CCC(C)(C)C1CCC(=NNC(=O)c2ccc(Br)o2)CC1` (stereo not drawn), the inhibition is -7.44%.

Turning to `CCn1nnnc1SCC(=O)c1ccc(C)cc1C`, the inhibition is -2.87%.

As to `COC(=O)c1ccc(S(=O)(=O)NCc2ccccc2)n1C`, the inhibition is -20.7%.

`Cc1cc(Nc2cccc(C)c2C)n2ncnc2n1`: the inhibition was -10.4%.

With `Nc1c(C(=O)O)cnn1-c1ccccc1`, the inhibition was -7.33%.

With `CC(=O)Nc1nonc1-c1nc2ccccc2n1Cc1ccccn1`, the inhibition was -6.67%.

As to `Cc1ccc(Oc2cc(NC(=O)CCCn3nc(C)c([N+](=O)[O-])c3C)cc([N+](=O)[O-])c2)cc1`, the inhibition was -12.2%.

As for `CCOc1ccc(C(CCc2ccccc2)NC(=O)c2ccc(OC)c(OC)c2)cc1OCC` (stereo not drawn), the inhibition was 0.03%.

On to `CC(C(=O)NC1CCCC1)N(c1ccc(Oc2ccccc2)cc1)S(C)(=O)=O` (stereo not drawn), for which the inhibition is -5.41%.

With `N#Cc1c(-c2cccs2)nc(SCC(=O)c2ccc(Br)cc2)[nH]c1=O`, the inhibition is 15.8%.

As for `CC(=O)N1CCN(S(=O)(=O)c2c(F)cc(F)c(Cl)c2F)CC1`, the inhibition was 6.68%.

Regarding `O=C(NCCCc1ccccc1)C1CCC(CNc2c(N3CCCCC3)c(=O)c2=O)CC1` (stereo not drawn), the inhibition was 0.07%.

`COc1cc2c(cc1O)[C@H](Cc1ccc(Oc3cc(C[C@@H]4NCCc5cc(OC)c(O)cc54)ccc3O)cc1)NCC2`: the inhibition is -13.1%.
